The values below come from PubChem BioAssay AID1850 (Southern Research Specialized Biocontainment Screening …, 2009).

In general, inhibition refers to the drop in the measured response relative to a control, in per cent.

The structures appear in SMILES notation. Among all 310,000 compounds or so, about 1,000 (0.32%) were called active. These entries were drawn from the full list. Entries with a potency or affinity are not part of this list. Values without a mark were called inactive. How the calls were made is not given here.

This experiment in a line: Inhibition of PhoP regulon, Salmonella typhi GFP reporter cells, confirmation, 4 h (AID 1850).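 Further: 0% = induced wells with vehicle and 100% = uninduced wells.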 The note with it: Salmonella Typhi PhoP-promoter GFP reporter, fluorescence, at 50 µM, stronger effect = higher value.
As for `CCN(CC)CCNC(=O)CNC(=O)c1nn(-c2ccc(OC)c(OC)c2)c(=O)c2ccccc12`, the inhibition was -2.16%.
In the case of `CC(=O)c1cc(C)ccc1OC(=O)c1ccncc1`, the inhibition was -3.27%.
With `CN1CCC2(CC1)N=C(c1ccc(F)cc1)C(=S)N2C(=O)c1ccc(C(C)(C)C)cc1`, the inhibition is 17.9%.
To `CN1CCC2(CC1)N=C(c1ccc(F)cc1)C(=S)N2C(=O)c1ccccc1` belongs -2.67%.
For `O=C(O)c1ccc(S(=O)(=O)Nc2ccc3c(c2)OCCO3)cc1`, the inhibition was -5.88%.
Take `CCCC(=O)Nc1ccc(C(=O)NNC(=O)COc2ccc(Br)c(C)c2)cc1`: the inhibition was -2.62%.
Turning to `O=c1[nH]cc(O)c(=O)[nH]1`, the inhibition is 6.55%.
In the case of `O=c1[nH]cc(-c2ccccc2)c(=O)[nH]1`, the inhibition is 2.03%.
With `COC(=O)CN1C2=NCCCN2c2ccccc21`, the inhibition was 6.91%.
To `Cc1sc2ccccc2[n+]1CC(=O)c1ccccc1` belongs -4.52%.
In the case of `Cc1sc2cc3c(c(C(=O)c4ccccc4)[n+]2c1C)-c1cccc2cccc-3c12` it was -9.84%.
In the case of `O=C(OCc1ccc(COC(=O)c2cccnc2Cl)cc1)c1cccnc1Cl` it was -8.94%; in that of `CCOc1ccc(OCC(=O)N2CCOCC2)cc1`, -0.13%; in that of `CCn1nc(C(=O)N2CCN(Cc3ccc4c(c3)OCO4)CC2)c2ccccc2c1=O`, -11.3%.
As for `CCn1cc(C(=O)NCCC(=O)OC)c(=O)c2cc3c(cc21)OCO3`, the inhibition was 2.1%.
In the case of `CCn1ccc(=O)c2cc3c(cc21)OCO3` it was -2.2%; in that of `CCOC(=O)c1cn(CC)c2cc3c(cc2c1=O)OCO3`, 2.61%.
For the compound `O=C(Nc1ccccc1C(F)(F)F)N1CCN(c2ccccn2)CC1`, the inhibition is 5.82%.
In the case of `O=C(C1CC(c2ccccc2O)=NO1)N1CCc2ccccc2C1` (stereo unspecified), the inhibition is -3.18%.
As to `O=C(C[n+]1cccc(CNC(=O)c2ccc(OC(F)F)cc2)c1)Nc1cccc(C(F)(F)F)c1`, the inhibition was 1.69%.
Take `O=C(C[n+]1cccc(CNC(=O)c2ccc(OC(F)F)cc2)c1)Nc1ccc(F)cc1`: the inhibition was -3.3%.
Take `O=C(COC(=O)C1=COCCO1)Nc1ccc(F)cc1`: the inhibition was 2.51%.
Take `Cc1ccc(SCC(=O)Nc2ccc3c(c2)C(=O)NC3=O)cc1`: the inhibition was 5.23%.
Regarding `Oc1ccc(C23CC4CC(CC(C4)C2)C3)cc1O`, the inhibition was 0.69%.
In the case of `Oc1ccccc1CNCC12CC3CC(CC(C3)C1)C2`, the inhibition was 6.43%.
To `C=CCNC(=O)c1cccc(OC2CCN(CC(C)(C)C)CC2)c1` belongs -1.47%; to `O=C(Nc1cccc(S(=O)(=O)N2CCCC2)c1)c1ccncc1`, -14.8%; to `Nc1c(Cl)ncnc1N/N=C/c1ccc2ccccc2n1`, 8.37%.
Take `Nc1c(Cl)ncnc1N/N=C/c1ccncc1`: the inhibition is 5.13%.
Turning to `O=C(C[n+]1cc(Br)cc2ccccc21)c1ccccc1`, the inhibition is 22%.
Turning to `O=C(C[n+]1cc(Br)cc2ccccc21)c1ccc(Br)cc1`, the inhibition is 5.62%.
As for `CCCNC(=O)CSc1nnc(-c2ccc(F)cc2)o1`, the inhibition is -7.43%.
On to `CC1CN(CC(O)COc2ccc(C#N)cc2)CCN1CC(O)COc1ccc(C#N)cc1` (stereo unspecified), for which the inhibition was 9.68%.
In the case of `O=C(Nc1cccc([N+](=O)[O-])c1)Nc1cccc([N+](=O)[O-])c1`, the inhibition was 1.71%.
`O=C(Cc1cccs1)Nc1cccc([N+](=O)[O-])c1`: the inhibition is 0.05%.
Turning to `CN(C)S(=O)(=O)c1cccc(-c2csc(=Nc3ccccc3)n2CCCN2CCOCC2)c1`, the inhibition is 4.21%.
Regarding `COc1ccc(C(=O)c2no[n+]([O-])c2C(=O)c2ccc(OC)cc2)cc1`, the inhibition was 21.3%.
To `Cc1ccc(C(=O)c2no[n+]([O-])c2C(=O)c2ccc(C)cc2)cc1` belongs 19.9%.
Regarding `O=C(NCCN1CCOCC1)c1ccc2c(c1)N(Cc1c(F)cccc1Cl)C(=O)c1ccccc1S2`, the inhibition is -4.77%.
To `CCc1nnc(NC(=O)c2cccc(S(=O)(=O)N3CCc4ccccc43)c2)s1` belongs -12.3%; to `Oc1c(Br)cccc1/C=N/c1ncn[nH]1`, -5.35%.
To `Oc1c(Cl)cc(Cl)cc1/C=N/c1ncn[nH]1` belongs 3.2%; to `O=[N+]([O-])C(=C1Nc2ccccc2N1)/C(Cl)=C(/Cl)Br`, -3.57%.
In the case of `O=[N+]([O-])C(=C1Nc2ccccc2N1)C(Cl)=C(Cl)Cl` it was -0.56%; in that of `Cc1ccc(S(=O)(=O)NCCC(=O)Nc2ccncc2)cc1C`, 9.54%; in that of `COCCNC(=O)C1CC(c2ccc(F)cc2)=NO1` (stereo unspecified), -13.4%.
In the case of `Cc1ccc(S(=O)(=O)N2CCCC2C(=O)NCc2ccccc2F)cc1` (stereo unspecified), the inhibition was -7.81%.
To `CCN(CC)CCCn1c2c(c(SCC(=O)Nc3ccc4c(c3)OCCO4)nc1=O)CCC2` belongs 11.9%.
With `Cc1ccsc1CN(C)C(=O)CCc1nnc(COc2ccccc2)o1`, the inhibition is -5.48%.
Regarding `Cc1ccc(OCC(=O)N/N=C\c2c(C)n(C)c3ccccc23)c([N+](=O)[O-])c1`, the inhibition is -4.6%.
As for `Cc1[nH]n(-c2ccccc2)c(=O)c1/C=N/NC(=O)COc1ccccc1[N+](=O)[O-]`, the inhibition is -5.18%.
As to `COCCNC(=O)c1onc(CS(=O)(=O)c2cc(C)cc(C)c2)c1C(=O)NCCOC`, the inhibition is 5.4%.
As for `O=C(NCc1ccc2c(c1)OCO2)c1cccc([N+](=O)[O-])c1`, the inhibition was -1.83%.
On to `COc1ccc(/C=C2/C(=O)N(c3nc4ccccc4s3)N=C2CSc2ccc(Cl)cc2)cc1`, for which the inhibition was 3.84%.
Regarding `NC(=O)c1c(NC(=O)c2ccc([N+](=O)[O-])o2)sc2c1CCCC2`, the inhibition was -5.17%.
Take `CC(C)N1CCc2c(sc(NC(=O)c3ccc([N+](=O)[O-])o3)c2C(N)=O)C1`: the inhibition is -4.77%.
To `Cn1c(=O)cc(OCCCC(=O)NCc2cccnc2)c2ccccc21` belongs 0.57%.
For `COc1ccccc1N1C(=O)c2cccnc2C1=O`, the inhibition was -1.48%.
In the case of `Cc1cccc(/C=C/C(=O)c2cc(Br)ccc(=O)c2O)c1`, the inhibition is 4.56%.
For the compound `CCc1ccc(/C=C/C(=O)c2cc(Br)ccc(=O)c2O)cc1`, the inhibition is -13.9%.
As for `CCOC(=O)C1(CC)CC(CSc2nc3ccccc3[nH]2)OC1=O` (stereo unspecified), the inhibition was 5.22%.
For `O=C(O)c1cccnc1Sc1ccccc1Cl`, the inhibition was -7.16%.
In the case of `c1ccc(CN2CCN(Cc3c[nH]c4ccccc34)CC2)cc1`, the inhibition was 1.99%.
In the case of `Clc1ccccc1N1CCN(Cc2c[nH]c3ccccc23)CC1` it was -13.8%; in that of `Nc1ccccc1SC(C[N+](=O)[O-])c1ccccc1` (stereo unspecified), 15.4%; in that of `Nc1ccc(Sc2ccc([N+](=O)[O-])cc2)cc1`, -7.65%.
To `COc1cc(/C=N/NC(=O)c2ccncc2)ccc1Oc1ccc([N+](=O)[O-])cn1` belongs 4.23%.
In the case of `O=c1c2ccccc2n(CC(O)CN2CCCCC2)c2ccccc12` (stereo unspecified) it was -2.95%.
For `COc1ccc(OCC(O)CNCc2ccco2)cc1` (stereo unspecified), the inhibition is 0.683%.
Regarding `OC(CNCc1ccco1)Cn1c2ccccc2c2ccccc21` (stereo unspecified), the inhibition is 1.11%.
`OC(CN1CCCCC1)Cn1c2ccccc2c2ccccc21` (stereo unspecified): the inhibition is -5.86%.
Turning to `CC1(C)CC(OC(=O)c2ccco2)CC(C)(C)N1O`, the inhibition is -11.8%.
As for `CCn1nc(C(=O)OCC(=O)N(CC(C)C)c2c(N)n(Cc3ccccc3)c(=O)[nH]c2=O)c2ccccc2c1=O`, the inhibition is -10.1%.
Take `Cc1csc(NC(=O)CSc2nnc3c4ccccc4nc(C(C)(C)C)n23)n1`: the inhibition is -6.02%.
In the case of `CN(C)/C=C/c1onc(-c2c(F)cccc2Cl)c1C#N`, the inhibition was -0.05%.
In the case of `COc1ccc(-n2c(-c3ccc(Br)cc3)c[n+]3c2CCc2ccccc2-3)cc1` it was 13.6%; in that of `Brc1ccc(-c2cn3c(n2)CCc2ccc4cccnc4c2-3)cc1`, 1.82%; in that of `COc1ccc(-c2nc(CS(=O)(=O)CC(=O)Nc3cccc(C(C)=O)c3)c(C)o2)cc1`, -8.19%.
To `CC(=O)c1ccc(O)c(CSc2nncn2C)c1` belongs -0.79%; to `COC(=O)C1=C(C)N(Cc2ccccc2)C(=NCc2ccc(OC)cc2)N[C@H]1c1cccc(F)c1`, 10.3%; to `COC(=O)C1=C(C)N(Cc2ccccc2)C(=NCc2ccccc2)N[C@H]1c1cccc(F)c1`, -0.78%.
For the compound `CCCNC(=O)c1cc(-c2ccccc2)c(N2CCCCC2)s1`, the inhibition was 9.44%.
In the case of `CCCCc1ccc(NC(=O)CSc2nc(=O)n(CCN(C)C)c3c2CCC3)cc1`, the inhibition was 11.9%.
For the compound `Cc1cccc(NC(=O)c2cc(S(=O)(=O)N(C)c3ccc(F)cc3)ccc2Cl)n1`, the inhibition was 8.42%.
In the case of `c1ccc(Nc2ccccn2)nc1` it was -2.23%; in that of `Oc1ccccc1Nc1ccccn1`, -1.96%.
Regarding `Cc1ccc(S(=O)(=O)N2CCC(C(=O)O)CC2)cc1`, the inhibition was -0.71%.
In the case of `CCOCCCn1c(=S)[nH]c2cc(C(=O)NCCc3ccc(OC)c(OC)c3)ccc2c1=O` it was 3.11%.
Take `CCCC(CCC)C(=O)Nc1ccc2c(c1)N(C(=O)CN1CCN(C)CC1)c1ccccc1CC2`: the inhibition was 5.91%.
For the compound `Cc1ccc(NC(=O)NNC(=O)c2ccccc2)cc1`, the inhibition is 1.31%.
As for `COC(=O)/C(=C\C(=O)c1ccccc1)Nc1ccc(OC)cc1`, the inhibition is -7.68%.
As to `Cc1ccc(NC(=O)c2ccccc2)cc1`, the inhibition is -5.33%.
On to `C/C(=C\C(=O)c1ccccc1)Nc1ccc(O)cc1`, for which the inhibition was -9.8%.
In the case of `O=C(NCc1ccc(Cl)cc1)N1CCc2ccccc2C1`, the inhibition was 2.15%.
`COc1ccc2c(c1)CC/C(=C\c1ccc(C)o1)C2=O`: the inhibition is -3.7%.
As for `CC1Cc2ccccc2N1Cc1nc2scc(-c3cccs3)c2c(=O)[nH]1` (stereo unspecified), the inhibition was 0.2%.
